# Most compounds without a hit are left out; they make up all but 6.1% or so of the library.
# ERG-DNA inh: qHTS for Small Molecule Inhibitors of the ERG Ets/DNA interaction. Transcriptional regulator ERG (Homo sapiens), P11308. fluorescence polarization, His-ERG Ets domain / labelled DNA. Potency, µM (top dose mostly 76.9 µM), for the others: top-dose FP activity, negative = inhibition, most hits filed as inhibitors. AID 624246, 2012. actives 0.028% (n = 370,000); active = well fitted inhibition curve with a large enough effect in the polarisation, with a control signal flat; inconclusive = small, poorly fitted or top-dose-only effect, or effect the other way, or a change in a side signal; inactive = no such curve, though single readings can be large or run the other way; the % refers to the polarisation;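 also: polarization taken with two DNA probes labelled with fluorescein and Texas red; potency is read from the fitted curve at half-maximal effect; % of control where 0% means no effect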
#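 His-tagged ERG Ets domain (1 uM in the protein solution; 300mM KCl, 50mM Tris-HCl, 1mM EDTA, 1mM DTT, pH 7.5) received compound, then a probe mix of 5 nM fluorescein-DNA and 100nM Texas-615-DNA. Fluorescence polarization was read for both dyes.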
# D1 agonist: Allosteric Agonists of the Human D1 Dopamine Receptor: qHTS | actives 1% (n = 360,000) | activation, % at 2 µM | D(1A) dopamine receptor (Homo sapiens), P21728 | HEK293 T-REx D1 cells, calcium flux, agonist mode; in the data active = activation above about 30%; also: 0% is about no effect
#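 Tetracycline-induced HEK293 TREx D1 cells, force-coupled to calcium signalling, were dye-loaded with a no-wash calcium kit. Compound was pin-added after a 10 s baseline. Fluorescence was read kinetically at 1 cycle/s for 180 s, with calcium rises flagged as agonism.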
# D3 ag: qHTS of D3 Dopamine Receptor Agonist: qHTS. D3R DiscoveRx beta-arrestin cells, luminescence, 90 min. D(3) dopamine receptor (Homo sapiens), P35462. actives 0.58% (n = 410,000). AID 652048, 2013. max activation, %; in the data active = max activation above about 30%; also: 0% is about no effect
# Target sequence (P35462 whole entry, looked up): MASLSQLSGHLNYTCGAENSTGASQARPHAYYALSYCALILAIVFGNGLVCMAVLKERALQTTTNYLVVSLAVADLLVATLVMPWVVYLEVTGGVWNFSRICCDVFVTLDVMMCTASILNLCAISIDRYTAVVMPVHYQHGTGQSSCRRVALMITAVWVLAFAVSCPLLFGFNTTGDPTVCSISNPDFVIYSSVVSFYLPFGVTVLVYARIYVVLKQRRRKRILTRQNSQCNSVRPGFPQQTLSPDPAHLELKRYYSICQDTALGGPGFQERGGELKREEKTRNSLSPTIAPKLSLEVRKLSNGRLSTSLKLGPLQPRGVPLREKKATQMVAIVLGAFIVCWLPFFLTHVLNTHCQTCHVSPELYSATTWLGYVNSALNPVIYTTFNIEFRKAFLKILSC
#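 Agonist-mode cell screen: cells plated at 1500/well and incubated overnight at 37 °C, then exposed to library compounds for 90 min at 37 °C. Detection reagent was added for 30–60 min at room temperature, and luminescence was read.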
# D3 antag: qHTS of D3 Dopamine Receptor Antagonist: qHTS; D(3) dopamine receptor (Homo sapiens), P35462; D3R cells, DiscoveRx beta-arrestin luminescence, antagonist mode; hits give low values; max response, negative = inhibition, %; actives 2.5% (n = 360,000); in the data active = max response below about -50%; inconclusive = no clear call, values can overlap the other calls; also: % is scaled to controls: 0 for no effect and ±100 for the full control effect
#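 Cells expressing the human receptor were seeded at 1500 cells/well, incubated overnight at 37 degrees C in 5% CO2, then exposed to library compounds with dopamine controls for 90 minutes at 37 degrees C before luminescent detection.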
# D1 PAM: Potentiators of Human D1 Dopamine Receptor: qHTS; D(1A) dopamine receptor (Homo sapiens), P21728; AID 504651, 2011; actives 0.036% (n = 360,000); potentiation, % at 10 µM; HEK293 TREx D1 cells, calcium flux, dopamine EC20 potentiation; in the data active = potentiation above about 30%; also: 0% is about no effect
# D1 antag: Antagonist of Human D 1 Dopamine Receptor: qHTS. D(1A) dopamine receptor (Homo sapiens), P21728. HEK293 TREx D1 cells, calcium flux, dopamine EC80; hits give low values. activity change, negative = inhibition, % at 10 µM. actives 3.2% (n = 360,000); in the data active = activity change below about -30%; also: % is scaled to controls: 0 for no effect and ±100 for the full control effect
#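 Cells carrying a force-coupled, tetracycline-inducible human D1 receptor report calcium flux. Each well gets a 10 s baseline, compound with 180 s monitoring, then an EC80 dopamine stimulus with a second 180 s kinetic read.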
# * marks the source's active call; other numbers are inactive results; ? = inconclusive; . = no result given; ! = repeats disagree.
SMILES,ERG-DNA inh,D1 agonist,D3 ag,D3 antag,D1 PAM,D1 antag
[O-][n+]1ccccc1SC/C=C/c1ccccc1,-6%,7,1,-4,-3,-12
c1csc(-c2ccc3ccccc3n2)c1,-12%,1,11,21,1,6
COc1ccc(C2=NO[C@@H]3C(=O)N(C4CCCCC4)C(=O)[C@H]23)cc1OC,0%,26,12,0,-7,-35*
Cc1cccc(NC(=S)NNc2ncc(C(F)(F)F)cc2Cl)c1,-6%,7,-15,-64*,0,-26
COc1ccc(Cl)cc1-c1nc(N)nc(NC2CCCCC2)n1,-9%,3,0,8,-9,-14
CCOc1ccc(C(=O)N2CCN(Cc3ccccc3)CC2)cc1,.,2,-19,?,-3,-6
CC1(C)Cc2cccc(OCC(=O)N3CCN(c4ccccc4F)CC3)c2O1,-4%,4,0,6,-4,-69*
CCCCC(=O)OCc1cc(=O)n2nc(C3CCCCC3)sc2n1,-1%,2,6,.,-6,2
CCCN1CC=C2C(C#N)=C(N)C(C#N)(C#N)C(c3cccc(OC)c3OC)C2C1 (stereo unspecified),.,34*,3,?,0,-3
Oc1cccc(O)c1,.,.,13,.,.,.
COc1ccc(Cl)cc1S(=O)(=O)N1CCN(Cc2cccc(F)c2)CC1,0%,4,-4,.,1,-5
CCOc1ccccc1Nc1nnc(C)c(=O)[nH]1,0%,1,-7,-27,-1,-12
CCC(C)c1ccccc1OCCn1ccnc1 (stereo unspecified),-5%,7,0,0,-5,-34*
COc1cc2c(cc1OC)[C@H](Cc1ccc(O)cc1)NCC2,7%,1,-24,-62*,-8,-20
COc1ccc(CNC(=O)c2cnc(N3CCCC3)nc2C)cc1,1%,-1,9,.,1,-44*
CC(=O)N1CCSc2ccc(S(=O)(=O)NCc3ccc(F)cc3)cc21,-5%,7,-3,15,-4,-30*
CCOC(=O)c1c(CSC(=N)N)n(-c2ccc(Br)cc2)c2cc(Br)c(OC(C)=O)cc12,.,40*,17,-3,9,2
COCCn1c(C)cc(C(=O)CSc2nc3ccccc3c(=O)n2Cc2ccco2)c1C,-6%,2,43*,16,0,1
CC(C)N(CCNCC(O)COc1ccc(C(C)(C)c2ccccc2)cc1)C(C)C (stereo unspecified),-4%,63*,18,-1,-3,-18
Cc1nn(-c2ccc(F)cc2)c2nc(N)c(C#N)c(-c3ccc(O)c(O)c3)c12,2%,0,-2,4,-9,-46*
CCCc1cc(C(=O)Nc2cccc(Cl)c2)no1,22%,-1,-11,?,-6,4
C=CCn1c(SCc2c(F)c(F)c(F)c(F)c2F)nc(O)cc1=O,-3%,33*,4,4,7,-14
Cc1ccc(OCCSc2ncccn2)c(C)c1,-2%,1,1,-10,5,9
COC(=O)CN1C(=O)S/C(=C/c2ccc(N3CCCCC3)o2)C1=O,?,57*,4,?,6,7
COc1cccc2cc(C(=O)NCc3ccco3)c(=Nc3ccc(C(=O)O)cc3)oc12,.,0,6,20,-2,4
SMILES,ERG-DNA inh,D1 agonist,D3 ag,D3 antag,D1 PAM,D1 antag
CC(C)(C)C1CCC(=NNC(=S)Nc2cccnc2)CC1 (stereo unspecified),-10%,-4,-17,0,-3,-11
CN1CCCN(C(=O)CC2(CC(=O)O)CCCCC2)CC1,-4%,1,-12,-2,-3,-9
Cc1sc2nc(CN3CCCC3)nc(N3CCN(S(=O)(=O)c4cccs4)CC3)c2c1C,8%,2,-10,?,2,-6
CCOC(=O)N1CCN(C2CC(=O)N(c3ccc(C)cc3)C2=O)CC1 (stereo unspecified),11%,5,-11,-63*,3,-4
O=C(C1CCCO1)N1CCN(S(=O)(=O)c2ccc(F)cc2)CC1 (stereo unspecified),0%,2,1,-6,0,-10
CC(=O)c1ccc(NC(=O)COc2ccccc2C(=O)Nc2ccccc2)cc1,3%,7,4,2,-11,-61*
O=C(CC1C(=O)NCCN1Cc1ccc(Cl)c(F)c1)NC1CCC1 (stereo unspecified),0%,1,9,5,-2,3
Cc1cccc(CN2CCN(CC(=O)N3CCCC3)C2=O)c1,-1%,0,2,17,-1,-10
COc1ccccc1NC(=O)COC(=O)CCn1c(C)csc1=O,1%,0,2,0,-8,-33*
O=C(OCC(=O)N1CCOCC1)c1cccc(F)c1,-13%,-3,5,-3,-2,0
O=C(CNS(=O)(=O)c1ccccc1Br)OCC(=O)N1CCc2ccccc21,2%,4,-1,23,-5,-57*
Fc1ccc(-n2cc(CNCCc3ccccn3)c(-c3ccccc3Cl)n2)cc1,-3%,34*,-39,-86*,-4,18
Cc1cccc(N2CCN(C(=O)c3cc4ccccc4oc3=O)CC2)c1C,-4%,4,1,0,-10,-76*
O=S1(=O)CCOCCCN1Cc1ccccc1F,-12%,2,-13,0,-1,-3
O=c1[nH]cc(N=Cc2cc([N+](=O)[O-])ccc2O)c(=O)[nH]1,.,1,.,.,-2,1

# Screening results (PubChem BioAssay)
